According to the supplement of paper PMC11732987, “Enantioselective OTUD7B fragment discovery through chemoproteomics screening and high-throughput optimisation” (Communications Chemistry, 2025):
Unmarked numbers belong to inactive results.

What follows are compounds tested against T1, ALG13 (UniProt Q9NP73) (assay: log2 ratio of Biotin-Ahx-Ub-VS probe labelling (fragment/DMSO); higher = less target engagement (more negative = stronger competition), active = hit call of the paper (q ≤ 0.05, log2 ratio ≤ -1)). Conditions: compound concentration: 200 uM; treatment time: 3 h.
T1 sequence (whole entry): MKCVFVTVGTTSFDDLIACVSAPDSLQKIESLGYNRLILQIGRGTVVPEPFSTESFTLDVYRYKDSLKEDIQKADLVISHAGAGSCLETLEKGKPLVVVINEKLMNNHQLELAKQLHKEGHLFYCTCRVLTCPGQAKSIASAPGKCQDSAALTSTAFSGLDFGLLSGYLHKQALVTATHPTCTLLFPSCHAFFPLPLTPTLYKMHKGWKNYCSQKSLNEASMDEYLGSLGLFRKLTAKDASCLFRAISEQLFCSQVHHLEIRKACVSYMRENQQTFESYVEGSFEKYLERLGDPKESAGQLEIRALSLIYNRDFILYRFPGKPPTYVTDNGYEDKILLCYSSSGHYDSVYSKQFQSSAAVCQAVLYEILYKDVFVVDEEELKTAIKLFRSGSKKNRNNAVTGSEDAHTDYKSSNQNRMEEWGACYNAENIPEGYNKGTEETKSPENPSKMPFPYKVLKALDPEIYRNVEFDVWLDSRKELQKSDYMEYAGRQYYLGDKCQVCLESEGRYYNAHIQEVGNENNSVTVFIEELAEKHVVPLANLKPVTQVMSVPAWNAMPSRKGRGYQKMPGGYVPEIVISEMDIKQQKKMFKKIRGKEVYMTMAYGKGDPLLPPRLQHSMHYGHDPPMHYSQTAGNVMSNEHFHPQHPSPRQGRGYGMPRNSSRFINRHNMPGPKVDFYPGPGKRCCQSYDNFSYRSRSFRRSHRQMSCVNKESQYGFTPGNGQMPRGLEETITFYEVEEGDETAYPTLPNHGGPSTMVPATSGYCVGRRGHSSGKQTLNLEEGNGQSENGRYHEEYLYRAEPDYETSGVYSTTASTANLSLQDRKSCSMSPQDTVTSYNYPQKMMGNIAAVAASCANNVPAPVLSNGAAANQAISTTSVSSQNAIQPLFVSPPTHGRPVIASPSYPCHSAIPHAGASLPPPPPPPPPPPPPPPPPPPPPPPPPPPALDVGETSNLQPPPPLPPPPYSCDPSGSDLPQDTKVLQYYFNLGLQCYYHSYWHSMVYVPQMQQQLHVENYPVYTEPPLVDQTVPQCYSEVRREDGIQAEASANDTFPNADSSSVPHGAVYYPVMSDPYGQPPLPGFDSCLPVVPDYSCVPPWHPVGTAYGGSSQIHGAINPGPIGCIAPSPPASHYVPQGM
How it was run: (§1)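 Lysate from HEK293T cells, 495 µg per sample in Tris/CHAPS/IGEPAL buffer with protease inhibitors, was treated for 3 h in triplicate with fragment at 200 µM or vehicle. Biotin-Ahx-Ub-VS was next added at 0.5 µM final for 1 h. The labelled DUBs were enriched with NeutrAvidin, digested with LysC and trypsin, and run by diaPASEF LC-MS/MS, with values given as average log2 fragment/vehicle ratios by unpaired t-test on global-median-normalised Spectronaut quantities of proteins with ≥2 unique peptides.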

In order of falling “log2 ratio of Biotin-Ahx-Ub-VS probe labelling” value (shortened to “log2 ratio”):
1. O=C(CCl)Nc1ccccc1C(F)(F)F  0.259
2. O=C(CCl)Nc1cccc(NC(=O)c2ccccc2)c1  0.117
3. Cc1conc1C1CN(C(=O)CCl)C1  0.0664
4. CC(=O)Nc1ccc(NC(=O)CCl)cc1  0.0593
5. Cc1ccc(-c2nnc(C)[nH]2)c(NC(=O)CCl)c1  0.0249
6. Cl.O=C(CCl)N1CCCC(c2ncc[nH]2)C1 (centres undefined)  0.0212
7. Cl.O=C(CCl)N1CCC(Cc2nccs2)C1 (centres undefined)  0.0161
8. COc1ccccc1C(C)NC(=O)CCl (centres undefined)  -0.0378
9. CS(=O)(=O)c1ccc(CNC(=O)CCl)cc1  -0.0665
10. O=C(CCl)N1CCCC2CCCCC21 (centres undefined)  -0.21
11. Cc1ccc(C)c(Oc2ccc(CNC(=O)CCl)cn2)c1.Cl  -0.222
12. O=C(CCl)N1CC=C(c2c[nH]c3ccccc23)CC1  -0.249
13. O=C(CCl)N1CCC2(CCC(O)CC2)CC1  -0.532

With `O=C(CCl)N1CCOCC1C1CC1` (centres undefined) the “log2 ratio” value was -1.36 (active).

These compounds were tested against ATXN3 (UniProt P54252) in the same assay as above. Conditions: compound concentration: 200 uM; treatment time: 3 h.
Chain of ATXN3 (P54252 whole entry): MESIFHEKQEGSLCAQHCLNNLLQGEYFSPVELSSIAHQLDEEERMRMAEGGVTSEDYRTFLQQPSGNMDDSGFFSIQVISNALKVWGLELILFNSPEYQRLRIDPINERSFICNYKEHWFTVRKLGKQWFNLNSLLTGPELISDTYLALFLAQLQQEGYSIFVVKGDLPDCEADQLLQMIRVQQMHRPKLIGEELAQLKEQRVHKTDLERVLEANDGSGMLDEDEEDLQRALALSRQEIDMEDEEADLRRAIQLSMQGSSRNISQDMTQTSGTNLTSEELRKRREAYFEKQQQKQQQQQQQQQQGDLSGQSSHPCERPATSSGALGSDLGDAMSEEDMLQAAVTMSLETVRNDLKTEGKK
How it was run: as §1

In order of rising “log2 ratio” value:
1. O=C(CCl)N1CCc2sccc2C1  -0.969
2. COc1ccc(-c2csc(NC(=O)CCl)n2)cc1  -0.907
3. NC(=O)C1CCCCN1C(=O)CCl (centres undefined)  -0.889
4. Cc1conc1C1CN(C(=O)CCl)C1  -0.85
5. O=C(CCl)N1CCC2(CCC(O)CC2)CC1  -0.833
6. Cc1noc(N2CCN(C(=O)CCl)CC2)n1.Cl  -0.811
7. CC(=O)Nc1ccc(NC(=O)CCl)cc1  -0.656
8. Cl.O=C(CCl)N1CCC(Cc2nccs2)C1 (centres undefined)  -0.494
9. Cc1ccc(C)c(Oc2ccc(CNC(=O)CCl)cn2)c1.Cl  -0.48
10. CN(CCC(O)c1ccc(Br)cc1)C(=O)CCl (centres undefined)  -0.473
11. O=C(CCl)Nc1ccccc1C(F)(F)F  -0.449
12. Cl.Cn1c(CNC(=O)CCl)nc2cccnc21  -0.424
13. O=C(CCl)Nc1ccc2c(c1)OC(F)(F)O2  -0.411
14. CS(=O)(=O)c1ccc(CNC(=O)CCl)cc1  -0.381
15. O=C(CCl)N1CCc2[nH]c3ccccc3c2C1  -0.343
16. O=C(CCl)N1CCCC2CCCCC21 (centres undefined)  -0.321
17. O=C(CCl)N1CCCCCC1c1ncon1 (centres undefined)  -0.268
18. Cl.O=C(CCl)N1CCCC(c2ncc[nH]2)C1 (centres undefined)  -0.259
19. O=C(CCl)N1CCN2C(=O)CCC2C1 (centres undefined)  -0.237
20. COCC1C=CCCN1C(=O)CCl (centres undefined)  -0.232
21. Cc1cccc(C)c1NC(=O)CCl  -0.224
22. O=C(CCl)N1CCOCC1C1CC1 (centres undefined)  -0.209
23. CCN(C(=O)CCl)C1CCS(=O)(=O)C1 (centres undefined)  -0.159
24. CC(NC(=O)CCl)c1cnn(C2CC2)c1 (centres undefined)  -0.145
25. O=C(CCl)N(C1CCCC1)C1CCS(=O)(=O)C1 (centres undefined)  -0.109
26. Cc1ccc(CN(C)C(=O)CCl)o1  -0.103
27. COc1ccccc1C(C)NC(=O)CCl (centres undefined)  -0.0967
28. Cc1cnc2[nH]cc(CCNC(=O)CCl)c2c1  -0.0726
29. Cc1ccc(CNC(=O)CCl)nc1C.Cl  -0.055
30. Cc1ccc(-c2nnc(C)[nH]2)c(NC(=O)CCl)c1  -0.0255
31. O=C(CCl)N1CCOCCC1c1ccccc1 (centres undefined)  0.117
32. O=C(CCl)Nc1cccc(NC(=O)c2ccccc2)c1  0.278

With `O=C(CCl)N1CCC[C@@H]1c1ccon1` the “log2 ratio” value was -1.28 (active).
With `O=C(CCl)N1CCCC1c1ccsc1` (centres undefined) the “log2 ratio” value was -1.15 (active).
For `O=C(CCl)N1CC=C(c2c[nH]c3ccccc23)CC1`, the “log2 ratio” value was -1.2 (active).
